Reference: PubChem BioAssay AID1347420 (Sanford-Burnham Center for Chemical Genomics, 2020)
In all, about 1,300 compounds went through this assay and about 980 (75%) were called active. About 4% were inconclusive and are not listed. This is one part of the list. Unmarked numbers belong to inactive results.

The molecules below were run against Sulfhydryl oxidase 1 (Homo sapiens) (UniProt O00391) (assay: inhibition of human sulfhydryl oxidase QSOX1 – biochemical, HyperBlu H2O2 luminescence, HTS, primary screen (AID 1347420; also: values above 100% were filed as inconclusive)). Conditions: recombinant QSOX1, HyperBlu H2O2 luminescence, at 12.5 µM, stronger effect = higher value; active = any value above zero unless noted.
Sulfhydryl oxidase 1 (Homo sapiens), sequence (O00391 whole entry, looked up): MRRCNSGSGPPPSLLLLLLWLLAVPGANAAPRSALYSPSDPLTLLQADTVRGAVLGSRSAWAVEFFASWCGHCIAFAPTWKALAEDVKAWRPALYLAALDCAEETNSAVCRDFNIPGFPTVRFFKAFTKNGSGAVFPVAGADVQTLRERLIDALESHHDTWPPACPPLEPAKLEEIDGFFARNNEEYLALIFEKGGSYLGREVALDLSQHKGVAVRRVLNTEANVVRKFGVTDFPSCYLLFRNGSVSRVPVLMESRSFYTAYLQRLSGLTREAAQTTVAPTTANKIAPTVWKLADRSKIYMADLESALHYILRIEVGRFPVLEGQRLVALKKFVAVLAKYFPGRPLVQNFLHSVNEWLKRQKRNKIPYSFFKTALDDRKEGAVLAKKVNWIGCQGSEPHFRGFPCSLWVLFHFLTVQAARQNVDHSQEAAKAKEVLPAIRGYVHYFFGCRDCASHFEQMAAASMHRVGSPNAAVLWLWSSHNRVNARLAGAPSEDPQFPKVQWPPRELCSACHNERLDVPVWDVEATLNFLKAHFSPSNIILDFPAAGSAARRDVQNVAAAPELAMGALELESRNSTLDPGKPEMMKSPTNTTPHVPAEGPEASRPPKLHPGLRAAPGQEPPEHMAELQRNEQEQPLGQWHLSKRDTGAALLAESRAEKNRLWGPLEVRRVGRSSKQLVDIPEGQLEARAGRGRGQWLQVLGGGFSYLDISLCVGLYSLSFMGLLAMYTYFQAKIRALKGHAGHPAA

Compound	inhibition
CNCC(O)c1ccc(O)cc1 (centres undefined)	11.4% [setting not given] (active)
NNC(N)=O	13% (active)
c1ccc(C2(c3ccccc3)CC2C2=NCCN2)cc1 (centres undefined)	6.4% (active)
CC1=NN=C(c2ccc(N)cc2)c2cc3c(cc2C1)OCO3	11% (active)
CCCCc1ccc(C(=O)O)nc1	5.9% (active)
CN1C2CCC1CC(OC(c1ccccc1)c1ccccc1N)C2 (centres undefined)	14.6% (active)
O=[N+]([O-])c1cc(O)c(O)c([N+](=O)[O-])c1	84.7% (active)
c1ccc2c(N3CCNCC3)cccc2c1	3% (active)
NNC(=O)c1ccc(O)cc1	3.3% (active)
CP(=O)(O)C1=CCNCC1	-0.7%
CC(NC(C)(C)C)C(=O)c1cccc(Cl)c1 (centres undefined)	0.2% [setting not given] (active)
O=C(O)CC[N+](=O)[O-]	12% [setting not given] (active)
NCC(O)c1cc(O)c(O)cc1F (centres undefined)	72.8% (active)
CC(=O)[C@H]1CC[C@H]2[C@@H]3CC[C@H]4C[C@](C)(O)CC[C@]4(C)[C@H]3CC[C@]12C	11.6% [setting not given] (active)
Clc1ccc(N2CC3CCC(C2)N3)nn1	25.6% (active)
NC(CP(=O)(O)O)C(=O)O (centres undefined)	2.2% (active)
NC(N)=NOCCC(N)C(=O)O (centres undefined)	8.2% (active)
CC(=O)NCCc1c[nH]c2ccccc12	35.3% [setting not given] (active)
CN1C2CCC1CC(OC(=O)c1cc(Cl)cc(Cl)c1)C2 (centres undefined)	5.4% (active)
O=S1(=O)N(CCN2CC=C(c3c[nH]c4cc(F)ccc34)CC2)c2cccc3c2N1CCC3	25.1% (active)

Compound	inhibition
NCCc1c[nH]c2ccc(C(N)=O)cc12	26.8% (active)
NC(N)=Nc1ccc2[nH]c3c(c2c1)C[C@@]1(O)[C@H]2Cc4ccc(O)c5c4[C@@]1(CCN2CC1CC1)[C@H]3O5	18.5% [setting not given] (active)
CC(C)NC(C)Cc1ccc(I)cc1 (centres undefined)	19.1% [setting not given] (active)
c1ccc2c(c1)OCC(C1=NCCN1)O2 (centres undefined)	3.2% (active)
CCCN(CCC)[C@H]1CCc2c(F)ccc(O)c2C1	17.9% (active)
c1ccc(CCCN2CCN(CCOC(c3ccccc3)c3ccccc3)CC2)cc1	-3%
OC1CCCCC1N1CCC(c2ccccc2)CC1 (centres undefined)	6.2% [setting not given] (active)
CC(=O)[C@H]1CC[C@H]2[C@@H]3CC[C@H]4C[C@H](O)CC[C@]4(C)[C@H]3C(=O)C[C@]12C	5% [setting not given] (active)
CC(Cc1ccc(O)cc1)NCC(O)c1cc(O)cc(O)c1 (centres undefined)	15% [setting not given] (active)
CC[C@@]1(O)C(=O)OCc2c1cc1n(c2=O)Cc2cc3ccccc3nc2-1	17.6% [setting not given] (active)
CC(N)Cc1c[nH]c2ccc(OCc3cccs3)cc12 (centres undefined)	-4.1% [setting not given]
C=CCN1CC[C@]23CCCCC2[C@H]1Cc1ccc(O)cc13 (some centres undefined)	6% [setting not given] (active)
Cc1cccc(C)c1NC1=NCCCS1	12.9% [setting not given] (active)
NC1CCc2cc(O)c(O)cc2C1 (centres undefined)	60.4% (active)
O=c1[nH]c2ccccc2n1C1CCN(CCCC(c2ccc(F)cc2)c2ccc(F)cc2)CC1	-0.3% [setting not given]
COc1ccc2c(c1OC)C(=O)O[C@H]2[C@@H]1c2cc3c(cc2CCN1C)OCO3	12.6% (active)
C=CCN1C[C@@H](C)N([C@H](c2ccc(C(=O)N(CC)CC)cc2)c2cccc(OC)c2)C[C@@H]1C	7.5% (active)
NCCc1ccc(O)cc1	14.4% [setting not given] (active)
NC(Cc1ccc(N(CCCl)CCCl)cc1)C(=O)O (centres undefined)	85.8% (active)
CCCN(CCC)[C@@H]1CCc2cccc(O)c2C1	2.9% (active)

Compound	inhibition
C[Se]C[C@H](N)C(=O)O	-0.1%
Oc1ccc2c3c1O[C@H]1c4oc5ccccc5c4C[C@@]4(O)C(C2)N(CC2CC2)CCC314 (some centres undefined)	18.4% [setting not given] (active)
CC(CCc1ccccc1)NC(C)C(O)c1ccc(O)cc1 (centres undefined)	28.5% (active)
CCS(=O)(=O)Nc1cccc(C(=C2CCCCC2)c2cnc[nH]2)c1	14.3% (active)
CC[C@@H](C(N)=O)N1CCCC1=O	12.2% [setting not given] (active)
Cc1ncc(CNC(=O)N(CCCl)N=O)c(N)n1	13.2% (active)
CN(N=O)c1cc(O)ccc1O	56% (active)
C=C(C)[C@H]1Cc2c(ccc3c2O[C@@H]2COc4cc(OC)c(OC)cc4[C@@H]2C3=O)O1	-11.7% [setting not given]
CN(N=O)c1ccc(O)c(O)c1	9% (active)
Cc1cc([C@@H]2CCCN2C)on1	9.3% (active)
C=C(C)[C@H]1CN[C@H](C(=O)O)[C@H]1CC(=O)O	5.8% (active)
CC(N)c1cccc(Cl)c1Cl (centres undefined)	-1%
COc1ccc2c(c1O)-c1cccc3c1[C@@H](C2)N(C)CC3	39% (active)
NC(Cc1cc(O)c(O)cc1O)C(=O)O (centres undefined)	30.1% (active)
CCCN(CCC)C1CCc2ccc(O)cc2C1 (centres undefined)	28.1% (active)
CC(C)(O)[C@@H]1[C@H]2OC(=O)[C@@H]1[C@]1(O)C[C@H]3O[C@]34C(=O)O[C@H]2[C@]14C (tested in a mixture with another compound)	14.8% (active)
CC(=O)[C@H]1CCC2C3CC[C@H]4C[C@H](O)CC[C@]4(C)C3CC[C@@]21C (some centres undefined)	4.6% [setting not given] (active)
NCCc1c[nH]c2ccc(O)cc12	80.8% (active)
O=C(O)c1nn(Cc2ccc(Cl)cc2Cl)c2ccccc12	-13% [setting not given]
